Records with an inconclusive call do not appear. Unmarked numbers belong to inactive results. Calls come from the whole dose curve; as a rule, active = well fitted inhibition curve with a large enough effect; inconclusive = small, poorly fitted or top-dose-only effect; inactive = no such curve, though single readings can be large or run the other way.
Biological target: Polyunsaturated fatty acid lipoxygenase ALOX15 (Homo sapiens) (UniProt P16050)
Test: Confirmation qHTS Assay for Inhibitors of 15-hLO (15-human lipoxygenase)
Conditions: purified enzyme, xylenol orange hydroperoxide absorbance; hits give low values
Excerpt: Assay Provider: Holman, T.R., University of California, Santa Cruz Screening Center PI: Austin, Christopher P. Screening Center: NIH Chemical Genomics Center Human lipoxygenase 15hLO-1 is a member of the closely related lipoxygenase family of enzymes which catalyze the site-specific oxidation of arachidonic acid to various hormone precursor molecules and as such is a candidate for drug development in a variety of disease areas, such as cancer and inflammation. Inhibition of 15hLO-1 activity was screened by utilizing arachidonic acid as a substrate. The extent of hydroperoxide product formation was measured by a secondary chromogenic reaction in which xylenol orange (XO, Sigma-Aldrich, cat. number 39,818-7) reacts with the ferric ions produced from the reaction between the hydroperoxide and ferrous ions. The Fe(III)-XO complex is characterized with red-shifted absorbance at 560 nm. A purified preparation of human 15hLO-1 was supplied by Professor Ted Holman, University of California, Santa Cruz. This assay includes some confirmation and follow-up compounds for related primary screening assay AID 887.
Assay Protocol: Buffer: 25 mM Hepes pH 7.5, 0.01% Triton X-100. […] The absorbance at 405 and 573 nm were measured using ViewLux (Perkin-Elmer) High-throughput CCD imager and absorbance protocol settings. The 573-to-405 absorbance ratio was used to compute reaction progress.

Sequence of Polyunsaturated fatty acid lipoxygenase ALOX15 (Homo sapiens) (P16050 whole entry, looked up): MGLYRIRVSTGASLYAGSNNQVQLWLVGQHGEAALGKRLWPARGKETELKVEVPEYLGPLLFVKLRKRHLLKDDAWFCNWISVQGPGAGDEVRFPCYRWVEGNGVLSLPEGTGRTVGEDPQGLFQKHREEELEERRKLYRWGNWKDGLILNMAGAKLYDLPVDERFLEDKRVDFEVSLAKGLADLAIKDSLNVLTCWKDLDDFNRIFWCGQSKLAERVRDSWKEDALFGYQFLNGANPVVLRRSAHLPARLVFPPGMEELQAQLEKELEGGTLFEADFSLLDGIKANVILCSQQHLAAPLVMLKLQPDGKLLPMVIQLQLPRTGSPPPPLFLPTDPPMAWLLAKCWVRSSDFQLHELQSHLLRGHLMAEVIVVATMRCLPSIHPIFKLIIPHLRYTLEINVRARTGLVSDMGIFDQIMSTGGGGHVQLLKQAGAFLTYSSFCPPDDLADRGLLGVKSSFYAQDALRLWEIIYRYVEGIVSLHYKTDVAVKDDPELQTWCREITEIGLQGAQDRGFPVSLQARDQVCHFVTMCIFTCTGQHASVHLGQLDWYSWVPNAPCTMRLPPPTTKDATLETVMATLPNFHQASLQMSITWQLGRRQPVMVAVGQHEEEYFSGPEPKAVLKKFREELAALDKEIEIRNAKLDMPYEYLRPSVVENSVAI

CCC(C)C(=O)c1c(O)c(C)c2oc3c(C)c(O)c(C(=O)C(C)CC)c(O)c3c2c1O (stereo unspecified)
max response: -17.1%
